High-throughput results as filed in PubChem.
HePTP inh – inhibitors of human HePTP phosphatase. P35236. recombinant HePTP phosphatase activity, OD absorbance. inhibition, % at 20 µM. 0.64% of 110,000 active. AID 521; in the data active means inhibition above about 50%;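 further: plate controls were vehicle for no effect and reference inhibitor for full effect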
Mac1 fbg inh – inhibitors of human CD11b/CD18 binding to fibrinogen. P05107+P11215. K562 CD11b/CD18 adhesion to fibrinogen, ATPlite luminescence; Mn2+ added to activate the integrin. inhibition, % at 10 µM. 0.54% of 93,000 active;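 active means primary inhibition of 50% or more at 10 µM, then 40% or more on retest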
Target sequence (P05107 whole entry, looked up, other chains not shown): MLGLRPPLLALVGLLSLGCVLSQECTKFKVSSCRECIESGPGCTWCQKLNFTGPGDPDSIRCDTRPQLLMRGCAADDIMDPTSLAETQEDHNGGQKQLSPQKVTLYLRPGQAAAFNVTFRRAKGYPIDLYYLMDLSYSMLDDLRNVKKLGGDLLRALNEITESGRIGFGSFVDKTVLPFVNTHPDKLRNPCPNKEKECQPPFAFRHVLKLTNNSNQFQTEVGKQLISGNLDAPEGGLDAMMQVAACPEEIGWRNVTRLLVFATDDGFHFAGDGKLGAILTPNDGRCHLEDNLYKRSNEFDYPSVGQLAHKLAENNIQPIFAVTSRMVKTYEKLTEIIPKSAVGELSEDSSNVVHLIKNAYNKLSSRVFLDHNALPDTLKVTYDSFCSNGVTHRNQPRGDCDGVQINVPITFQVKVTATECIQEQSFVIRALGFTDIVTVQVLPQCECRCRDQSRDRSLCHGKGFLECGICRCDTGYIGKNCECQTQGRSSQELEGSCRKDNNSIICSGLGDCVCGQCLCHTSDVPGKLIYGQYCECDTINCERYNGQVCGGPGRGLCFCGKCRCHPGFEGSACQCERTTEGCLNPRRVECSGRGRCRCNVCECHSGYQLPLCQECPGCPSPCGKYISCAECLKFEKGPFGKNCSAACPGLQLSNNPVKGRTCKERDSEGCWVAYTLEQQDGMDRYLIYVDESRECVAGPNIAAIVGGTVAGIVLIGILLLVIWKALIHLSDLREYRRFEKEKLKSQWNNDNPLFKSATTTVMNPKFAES
PLAP act – human PLAP activation; purified PLAP enzyme, luminescent substrate read-out; hits give high values; activation fold at 20 µM; 1.2% of 96,000 active; in the data active means activation fold above about 2
CD11b adhes enh – CD11b/CD18-fibrinogen binding enhancement. K562 CD11b/CD18 adhesion to fibrinogen, ATPlite luminescence. activation, % at 10 µM. 0.07% of 93,000 active;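 active means 10 µM primary screen giving 50% or more activity, confirmed by 40% or more on retest at that dose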
Active calls of the source: *. Rows were chosen to be rich in hits. Some 1.5% of all compounds tested hit in one or more screens of this group.

For Cc1ccc(-c2nc(-c3ccccn3)no2)cc1 the results were HePTP inh 2, Mac1 fbg inh 91*, PLAP act 0.9 and CD11b adhes enh -9.
CCc1nc2c(cnn2-c2ccc(F)cc2)c(=O)n1-c1ccc(N2CCC(C)CC2)cc1 was read as Mac1 fbg inh 76*, PLAP act 1.6 and CD11b adhes enh -4.
`CCS(=O)(=O)N1Cc2ccccc2CC1C(=O)Nc1nc2ccccc2[nH]1` (centres undefined) gave HePTP inh 4, Mac1 fbg inh 1, PLAP act 2.4* and CD11b adhes enh -1.
CC1CCCCN1c1ncnc2ccccc12 (centres undefined) was read as Mac1 fbg inh 69*, PLAP act 0.8 and CD11b adhes enh -4.
O=C1C(=O)N(Cc2cccnc2)C(c2cccc(F)c2)/C1=C(\O)c1ccccc1 (centres undefined) was read as HePTP inh 8.
COc1cc(/C=N/n2cnnc2)cc(I)c1O was read as HePTP inh 5.
`Cc1ccc(-c2ccccc2)n1-c1ccc(O)c(C(=O)O)c1` gave HePTP inh 96*.
CCc1ccc(NC(=O)C2CC(=O)N(c3ccc(CC)cc3)C2)cc1 (centres undefined) was read as HePTP inh 0.
`COC(=O)c1cc(C(=O)NC2CCSC2=O)cc([N+](=O)[O-])c1` (centres undefined) gave HePTP inh 102*.
For O=C1c2cccnc2C(=O)N1Cc1ccccc1 the results were HePTP inh -7.
Screening CC1CCCN(C/C(O)=C(\C#N)c2nc3ccccc3[nH]2)C1 (centres undefined) returned HePTP inh 4, Mac1 fbg inh 0, PLAP act 2* and CD11b adhes enh 3.
For O=S(=O)(NCc1ccncc1)c1ccc(Br)s1 the results were HePTP inh 1, Mac1 fbg inh 98*, PLAP act 1 and CD11b adhes enh -11.
For CC1=C/C(=N\N=C2\NC(=O)C(CC(=O)Nc3ccc(C(=O)O)cc3)S2)CC(C)(C)C1 (centres undefined) the results were HePTP inh 103*.
Cn1nc(-c2ccc(Cl)cc2)c2cc(C(=O)N3CCN(c4ccccc4)CC3)sc21 was read as HePTP inh -5, Mac1 fbg inh 3, PLAP act 1.3 and CD11b adhes enh 1.
`Cc1ccc2oc(-c3ccc(C)c(NC(=O)c4ccc(Br)o4)c3)nc2c1` gave HePTP inh -6.
`Fc1ccc(NC(=S)Nc2ccc(Oc3ccccc3)cc2)cc1` gave HePTP inh 6.
Screening CCCCOC(=O)c1cccc(NC(=O)COc2ccccc2Cl)c1 returned HePTP inh 2.
`CCNC(=S)Nc1cccc(Cl)c1` gave HePTP inh 13.
Screening O=C(COc1ccc(Cl)cc1Br)NNC(=O)c1cccs1 returned HePTP inh -6.
`Cc1ccc(C)n1-c1ccc(Cl)cc1C(=O)O` gave HePTP inh 102*.
Screening CN1CCN(CCOCCOc2ccc(Br)cc2)CC1 returned HePTP inh 2.
For CC1CCN(C(=O)c2ccccc2NC(=O)c2ccco2)CC1 the results were HePTP inh 103*.
`Cc1ccc(C)c(NC(=S)NNC(=O)c2sccc2C)c1` gave Mac1 fbg inh 5, PLAP act 2.6* and CD11b adhes enh 0.
`Cc1cc(C(=O)CSc2nc3ccc(Cl)cc3[nH]2)c(C)n1CC1CCCO1` (centres undefined) gave Mac1 fbg inh 83*, PLAP act 1.9 and CD11b adhes enh -6.
Screening COc1ccc(OC/C(O)=C(\C#N)c2nc3ccccc3[nH]2)cc1 returned Mac1 fbg inh 6, PLAP act 1.2 and CD11b adhes enh 16.
CC1(C)c2ssc(=S)c2-c2ccccc2N1C(=O)CN1CCCCC1 was read as HePTP inh 8.
COc1cc(/C=C2/SC(=S)NC2=O)cc(Cl)c1OCc1ccccc1F was read as HePTP inh -2.
Screening CC1=C(C#N)c2nc(N)c(C#N)c(C)c2/C1=C/c1ccc(-c2ccc([N+](=O)[O-])cc2C)o1 returned HePTP inh 5.
For CCN(C(=O)CCc1nc(-c2ccc(OC)cc2)no1)c1cc(OC)ccc1OC the results were HePTP inh 1, Mac1 fbg inh 18, PLAP act 2* and CD11b adhes enh 1.
For O=S(=O)(N=C(Nc1ccccn1)c1ccccc1)c1ccc(Cl)cc1 the results were HePTP inh 8.
For Cc1cc(NC(c2cccnc2)c2ccc3cccnc3c2O)no1 (centres undefined) the results were HePTP inh 9, Mac1 fbg inh 9, PLAP act 2.4* and CD11b adhes enh -3.
For COc1ccc(OC)c(NC(=O)C2CCN(Cc3cnn(-c4ccccc4)c3-n3cccc3)CC2)c1 the results were Mac1 fbg inh 3, PLAP act 1.9 and CD11b adhes enh -1.
For O=C(c1cc(-c2ccc(Br)cc2)nc2ccccc12)N1CCN(c2ccc(F)cc2)CC1 the results were HePTP inh -3.
Screening CCOc1ccccc1/C=C1/C(=O)NN(c2ccc(C)c(C)c2)C1=O returned HePTP inh -5.
C/C(=N\N=C(/N)SC1CC(=O)N(c2ccc(Cl)cc2)C1=O)c1ccc(Br)s1 (centres undefined) was read as HePTP inh 2.
Nc1ccc(S(=O)(=O)O)c2cccc(O)c12 was read as HePTP inh 103*.
`COc1ccccc1NC(=O)c1ccc2c3c(cccc13)CC2` gave HePTP inh 10.
`O=[N+]([O-])c1cc2nc(N3CCOCC3)c(N3CCOCC3)nc2cc1[N+](=O)[O-]` gave HePTP inh -10.
For COCCCn1c(Cc2ccccc2)nnc1SCC(=O)N1CCCCC1 the results were HePTP inh 8, Mac1 fbg inh 12, PLAP act 1.3 and CD11b adhes enh 1.
O=C(CSc1nnc(-c2csc3c2CCCC3)o1)Nc1ccccc1 was read as HePTP inh 6, Mac1 fbg inh 4, PLAP act 2* and CD11b adhes enh -6.
Screening O=C(NNC(=O)C1CCCO1)c1cccc(F)c1 (centres undefined) returned HePTP inh 12.
`CC(C)(C)C1(C)OC(O)(C(Cl)(Cl)Cl)CC1=O` (centres undefined) gave HePTP inh 103*.
For O=C(/C=C/Nc1cccc(O)c1)c1ccccc1 the results were HePTP inh 3, Mac1 fbg inh 69*, PLAP act 1 and CD11b adhes enh -2.
Cc1c(/C=N/NC(=O)c2cc(=O)[nH]c(=O)[nH]2)c2ccccn2c1C(=O)c1ccccc1 was read as Mac1 fbg inh -3, PLAP act 2.2* and CD11b adhes enh -2.
For Cc1ccc(N=Nc2c(N)[nH]n3c(=O)cc(-c4ccccc4)nc23)cc1 the results were PLAP act 1.2.
For O=C(Nc1cc(C(F)(F)F)ccc1Cl)C(Sc1nnc(-c2cccs2)o1)c1ccccc1 (centres undefined) the results were Mac1 fbg inh 100* and CD11b adhes enh -8.
Screening Cc1cc(NCCCn2ccnc2)n2nc(C)c(-c3ccccc3)c2n1 returned Mac1 fbg inh 2, PLAP act 1.6 and CD11b adhes enh -3.
